HTT ATP protect: Huntington cell model cytoprotection by ATP luminescence; Potency, µM (top dose mostly 56.4 µM), without a hit: cytoprotection (ATP increase), actives largely listed as activators; PC12 HTT-Q103 induced, cytoprotection, ATP luminescence, 40 h; 0.14% of 230,000 active; note: potency is the fitted concentration of half-maximal effect; % of control where 0% means no effect; nearly all actives have a fitted effect of over 45% in size
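Compounds added alongside 100 nM tebufenozide, which induces toxic Q103 huntingtin exon 1-GFP in stable PC12 cells; surviving cells quantified by luminescent ATP measurement. Medium: phenol red-free DMEM, 5% equine and 5% calf serum.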
HTT aggregate: reduces HttQ103-GFP aggregates in PC12 cells; PC12 HttQ103-GFP aggregates, Acumen cytometry, 40 h; Potency, µM (series often up to 46.1 µM), for the others: top-dose activity change, negative = inhibition, actives largely listed as inhibitors; 1.1% of 220,000 active; AID 1688; note: potency is the fitted concentration of half-maximal effect; % is set by controls: 0 for no effect and ±100 for the full control effect; nearly all actives have a fitted effect of over 60% in size
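Multiplexed with ATP-based cell death, this channel scores GFP aggregates in PC12 cells expressing inducible HTTex1-Q103-GFP. Induction used 100 nM tebufenozide; compounds were tested in concentration series.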
PNC inhibitor: inhibitors of perinucleolar compartment assembly. PC3M PTB-GFP, PNC prevalence imaging, 16 h; stronger effect = lower value. activity change (PNC), negative = inhibition, % at 10 µM. 3.1% of 140,000 active. AID 2417;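 active = readout at or below -70, meaning at least 70% loss of cells showing the perinucleolar compartment, a nuclear body marking cancer cells; inconclusive = readout between -30 and a set limit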;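 note: plate controls were DMSO wells for no effect and camptothecin positive control wells for full effect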
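Compounds are pinned in duplicate onto adhered PC3M cells stably expressing GFP-tagged PTB and incubated 16 h at 37 C. Cells are then fixed, nuclei stained with Hoechst, and PNC-positive cells counted.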
* marks the source's active call; other numbers are inactive results; ? = inconclusive; / = no result shown; [ ] = dose if it differs, or a comment. The full list was thinned out, with hits kept by preference. Unless noted, calls come from the whole dose curve; as a rule, active = well fitted curve in the direction sought with a large enough effect; inconclusive = small, poorly fitted or top-dose-only effect, or another doubt; inactive = no such curve, though single readings can be large; an effect the other way counts as inactive or inconclusive.

SMILES	HTT ATP protect	HTT aggregate	PNC inhibitor
COc1ccc(N2CCN(c3ncnc4c3[nH]c3ccccc34)CC2)cc1	-46%	?	-14
CCCCNC(=O)c1cnc2n(c1=O)CCS2	-7%[10 µM]	-13%	-14
Brc1ccc2ncnc(Nc3ccc(N4CCOCC4)cc3)c2c1	5%	8.9µM*	4
CCn1c(=Nc2ccc(N3CCOCC3)cc2)ccc2ccccc21	-26%[10 µM]	-28%	?
O=C(COC(=O)c1ccccc1C(=O)c1ccc(Cl)c([N+](=O)[O-])c1)NC1CC1	-130%	?	/
Cc1cccc(Nc2nc(-c3c(C)nc4ccccn34)cs2)c1	-47%	11µM*	23
N#Cc1nc(COc2ccccc2Cl)oc1N1CCCC1	-12%[10 µM]	-6%[9.22 µM]	/
CCOc1ccc2c3c(c(=O)oc2c1OCC)CCCC3	-14%	-2%	?
N#CC(c1ccncc1)(c1ncc(C(F)(F)F)cc1Cl)N1CCOCC1 (centres undefined)	-9%	-26%	/
CCCC[C@@H]1C[C@H]1C(NC(=O)c1cccnc1)c1ccc(Cl)cc1 (some centres undefined)	-107%	/	/
CC(C)Cn1c(CNC(=O)c2ccccc2)nc2ccccc21	1%	9%	4
COc1ccc(CC(=O)NC(C)c2nnc(SCC(=O)Nc3nc(C)cs3)n2C)cc1 (centres undefined)	5%	10%	?
OCCCc1nc2n(n1)C(c1cccs1)C=C(c1ccc(Br)cc1)N2 (centres undefined)	-28%[10 µM]	11µM*	-29
CCc1ccc2nc(SCC(=O)Nc3ccccc3N3CCOCC3)c(C#N)cc2c1	-34%[10 µM]	-37%[9.22 µM]	/
Cc1cc(C)nc(NC(=O)c2ccc([N+](=O)[O-])o2)n1	-6%[10 µM]	?	-86*
Cc1cc2c(=O)[nH]cnc2s1	-11%	11%[9.22 µM]	7
O=C1C=C(N2CCOCC2)C2(CCCCC2)O1	-8%[10 µM]	0%[9.22 µM]	/
CC/C(O)=C1\C(=O)CC(c2ccccc2)CC1=NCCc1c(C)[nH]c2ccc(C)cc12 (centres undefined)	/	-21%	-14
CN(C(=O)c1cnccn1)c1nnc(-c2cccnc2)s1	4%[10 µM]	/	/
CC1CCCCN1C(=O)CCn1c(=S)oc2ccccc21 (centres undefined)	-3%[10 µM]	-12%[9.22 µM]	/
O=C(NCCCc1nc2ccccc2[nH]1)c1ccc(F)cc1	0.35µM*	?	/
CC1CCc2c(sc3ncnc(SCC(=O)N4CCN(C(=O)c5ccco5)CC4)c23)C1 (centres undefined)	-12%	-5%	-25
O=C(N=Nc1c(O)n(Cc2ccccc2)c2ccccc12)c1ccncc1	-6%[10 µM]	8%[9.22 µM]	/
CCOc1ccc(NCc2cc3cc(OC)ccc3[nH]c2=O)cc1	11%[10 µM]	6%[9.22 µM]	/
CC(=O)c1cc(-c2ccccc2)n(CCC(=O)NC2CCC(C)CC2)c1C (centres undefined)	9%[10 µM]	2%	?
SMILES	HTT ATP protect	HTT aggregate	PNC inhibitor
CC(C)c1ccc(N2C(=O)CC(Sc3ncn[nH]3)C2=O)cc1 (centres undefined)	1%	-5%[9.22 µM]	-9
CCCN1C(=O)/C(=C/c2ccc(N3CCCC3)c(C)c2)NC1=S	-106%	13µM*	?
Cn1nc(C(F)(F)F)c(C#N)c1N1CCN(c2ccccc2)CC1	-11%	1.4µM*	-16
CCCCc1ccc(S(=O)(=O)NCCc2ccncc2)cc1	20%[10 µM]	?	27
COC(=O)CCCCC1SCC(NC(=O)OC)C1NC(=O)OC (centres undefined)	2%[10 µM]	12%	-86*
COc1ccc(S(=O)(=O)Nc2cccc(Cl)c2)cc1OC	-17%	0%	19
COc1ccc(CCNC(=O)CN2CCN(c3cccc(Cl)c3)CC2)cc1OC	-18%	4%	-91*
Cc1ccc(NC(=O)CSc2nnc(-c3ccccn3)n2C)cc1	-16%	2.8µM*	?
Cc1ccccc1N1C(=O)C(Cl)=C(N2CCN(c3ccccc3)CC2)C1=O	-3%	-4%	-85*
O=C(Nc1cccc(F)c1)c1ccccc1-c1ccccc1	3%[10 µM]	?	-103*
CN(C)c1ccc(NC(=O)/C=C/c2ccccc2Cl)cc1	-1%[10 µM]	-11%	22
CCOc1ccc(C2C(C(=O)Nc3ccc(F)cc3)=C(C)Nc3nc(CCCO)nn32)cc1 (centres undefined)	2%	10%	?
CC(=O)c1c(C)[nH]c(C(=O)COc2cc(C)ccc2C(C)C)c1C	-13%	1µM*	-86*
CC(C(=O)N1CCN(Cc2ccccc2)CC1)c1ccc([N+](=O)[O-])cc1 (centres undefined)	-7%[10 µM]	-3%[9.22 µM]	/
CCc1ccccc1-n1c(SCC(=O)Nc2ccc3c(c2)OCCO3)nc2[nH]ncc2c1=O	-47%	13%	-21
Cc1ccc(C(=O)NC(=S)Nc2cc(-c3nc4ccccc4s3)ccc2C)cc1	-5%	6%	-109*
CCCn1c(=O)c2c(c3ccccc31)OC(C)C(=O)N2 (centres undefined)	-3%[1.9 µM]	6%	-88*
CCNCC(=O)N1c2ccccc2CCc2ccc(NC(C)=O)cc21	3%[10 µM]	14%	-105*
COc1ccc(C(=O)NCCn2ccc3ccccc32)cc1	11%[1.9 µM]	18%	?
Cc1ccc(C(=O)Nc2nc(=O)n(C(=O)c3ccccc3C)s2)cc1	18µM*	/	1
COc1cc(C(c2c(C)[nH][nH]c2=O)c2c(C)[nH][nH]c2=O)ccc1OC(C)C	-3%[10 µM]	9%	-80*
CC(C)CNC(=S)NC1CCCC1	-20%	?	-26
O=C(CN1C(=O)NC2(CCCCCCC2)C1=O)N1CCN(C(=O)c2ccco2)CC1	6%[10 µM]	4%	-18
CN(Cc1ccccc1)c1ncnc2ccc(Br)cc12	-48%	0.35µM*	40
CCc1ccc2c(c1)[C@H]1OCC[C@H]1[C@@H](c1cccs1)N2	/	6%	-109*
SMILES	HTT ATP protect	HTT aggregate	PNC inhibitor
Cc1ccccc1C(=O)N1CCN(c2ccc(NC(=O)c3ccco3)cc2Cl)CC1	-25%[10 µM]	13µM*	?
Cc1ccccc1Cc1c(C)nc2c(C(=O)NCc3ccc4c(c3)OCO4)cnn2c1C	2%	-1%	?
CNS(=O)(=O)c1cccc(C(=O)OCC(=O)N(CCC#N)c2ccccc2)c1	16%[10 µM]	7%	/
O=C(OCC#CCSc1nnc(-c2ccc(Br)cc2)o1)c1ccco1	-43%	12%	-9
N=c1c2c(n(Cc3ccc(F)cc3)c3c1CCC3)CCCC2	-40%	?	/
COc1ccc(N2CCN(Cc3nc4c(c(=O)n(C)c(=O)n4C)n3CC(C)=O)CC2)cc1	-8%	-13%	-9
O=C(c1c[nH]c(C(=O)N2CCN(Cc3ccccc3)CC2)c1)C1CCCCC1	17%[10 µM]	-11%	/
CC12CCC(c3c(CO)nn(-c4ccccc4)c31)C2(C)C (centres undefined)	-27%	-3%	?
O=S1(=O)CCN(OCc2ccc(F)cc2Cl)CC1	-2%	15%	/
COc1ccc(-c2oc3ccccc3c(=O)c2O)cc1	-10%[1.9 µM]	/	/
O=c1c2ccccc2nc(SCCN2CCOCC2)n1CCc1ccccc1	-1%[10 µM]	2%[9.22 µM]	/
CCN1CCC(NC(=O)Nc2cccc(C(F)(F)F)c2)CC1	-47%	2%	/
